Source: the supplement of paper PMC12645437, “Orthogonal IMiD-Degron Pairs Induce Selective Protein Degradation in Cells” (ACS Chemical Biology, 2025)
Whole data set: some 8,300 sequences, median “log2 fold change of degron read counts, EGFP-low vs EGFP+ sorted cells (limma voom), compound-induced degradation” near -1.1, cut for the highest 2% near 3.2. The entries come from a sample that favours the highest values as a whole.

T1: CRBN, Q96SW2
T1 chain: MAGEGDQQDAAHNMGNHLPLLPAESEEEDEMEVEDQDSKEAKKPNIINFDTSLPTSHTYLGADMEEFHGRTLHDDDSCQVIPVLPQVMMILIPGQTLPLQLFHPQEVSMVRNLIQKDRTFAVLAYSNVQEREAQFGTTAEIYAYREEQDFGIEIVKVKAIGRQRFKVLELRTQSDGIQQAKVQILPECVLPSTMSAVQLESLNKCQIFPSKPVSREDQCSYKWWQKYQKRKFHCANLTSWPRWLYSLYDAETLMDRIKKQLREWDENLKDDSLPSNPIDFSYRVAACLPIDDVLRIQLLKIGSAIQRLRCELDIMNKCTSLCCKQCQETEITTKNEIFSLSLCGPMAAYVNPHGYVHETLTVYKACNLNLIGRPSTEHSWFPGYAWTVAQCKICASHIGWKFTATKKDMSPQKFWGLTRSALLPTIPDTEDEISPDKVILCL


Target: T1, CRBN, Q96SW2
Test: log2 fold change of degron read counts, EGFP-low vs EGFP+ sorted cells (limma voom), compound-induced degradation; higher = more compound-induced degradation of the degron-EGFP fusion; degrons are variants of IKZF1/3 zinc finger 2; compound dose not given here
Settings: Jurkat, 18 h
[1] = compound: compound 19 (5-tert-butyl-thalidomide)
[2] = compound: compound 22 (5-morpholino-thalidomide)
[3] = compound: compound 33 (diphenyl IMiD analogue)
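Note: pooled lentiviral library of zinc finger degron-EGFP fusions in mCherry-positive Jurkat cells, FACS-sorted after compound exposure, with degron abundance counted by next-generation sequencing.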

| Sequence | log2 fold change of degron read counts [1] | log2 fold change of degron read counts [2] | log2 fold change of degron read counts [3] | log2 fold change of degron read counts (compound: thalidomide) |
| --- | --- | --- | --- | --- |
| FFCNVCGAYFTQKGNLLRHIKL [46F_47F_49N_50V_52G_53A_54Y_55F_67L_, Q9UKT9] | -0.163 | 0.227 | 0.144 | -1.05 |
| FMCEICGRNFTQKGNLLRHIKL [46F_47M_49E_50I_52G_53R_54N_55F_67L_, Q9UKT9] | -2.42 | -2.71 | -0.582 | -1.02 |
| FFCSVCGHWFTQKGNLLRHIKL [46F_47F_49S_50V_52G_53H_54W_55F_67L_, Q9UKT9] | -1.15 | -1.58 | -1.38 | -1.26 |
| FTCPICGHLFTQKGNLLRHIKL [46F_47T_49P_50I_52G_53H_54L_55F_67L_, Q9UKT9] | -2.23 | -2.6 | -1.44 | -1.57 |
| FECPVCGARFTQKGNLLRHIKL [46F_47E_49P_50V_52G_53A_54R_55F_67L_, Q9UKT9] | 0.67 | -0.349 | 1.42 | 2.94 |
| FHCPVCGARFTQKGNLLRHIKL [46F_47H_49P_50V_52G_53A_54R_55F_67L_, Q9UKT9] | 1.99 | 2.23 | 0.971 | 0.937 |
| FACPVCGARFTQKGNLLRHIKL [46F_47A_49P_50V_52G_53A_54R_55F_67L_, Q9UKT9] | 3.49 | 2.28 | -0.0911 | 1.06 |
| FCCPVCGARFTQKGNLLRHIKL [46F_47C_49P_50V_52G_53A_54R_55F_67L_, Q9UKT9] | 2.31 | 2.41 | 1.79 | 2.26 |
| FQCPVCGARFTQKGNLLRHIKL [46F_47Q_49P_50V_52G_53A_54R_55F_67L_, Q9UKT9] | -0.395 | 2.27 | 1.08 | 3.63 |
| FFCPVCGARFTQKGNLLRHIKL [46F_47F_49P_50V_52G_53A_54R_55F_67L_, Q9UKT9] | 3.35 | 3.29 | 1.72 | 1.35 |
| FVCPVCGARFTQKGNLLRHIKL [46F_47V_49P_50V_52G_53A_54R_55F_67L_, Q9UKT9] | 0.0453 | 2.18 | 0.744 | 2.8 |
| FDCPVCGARFTQKGNLLRHIKL [46F_47D_49P_50V_52G_53A_54R_55F_67L_, Q9UKT9] | 3.12 | 1.66 | 1.4 | 2.71 |
| FMCPVCGARFTQKGNLLRHIKL [46F_47M_49P_50V_52G_53A_54R_55F_67L_, Q9UKT9] | -0.509 | 0.0794 | 1.25 | 0.719 |
| LSCEICGFICTQKGNLLRHIKL [46L_47S_49E_50I_52G_53F_54I_55C_67L_, Q9UKT9] | 0.617 | 0.753 | 0.094 | 0.23 |
| LRCNQCGFDCTQKGNLLRHIKL [46L_47R_49N_50Q_52G_53F_54D_55C_67L_, Q9UKT9] | -2.4 | -3.02 | -2 | -2.27 |
